Compound activity deposited in PubChem by National Center for Advancing Translational Sciences (NCATS).
HP1b binding inh: blocks HP1-beta chromodomain binding to methylated histone tails; P83916; AlphaScreen HP1-beta / biotin-H3K9me3 peptide binding; Potency, µM (titrated, usually from 114 µM), without a hit: at the highest dose activity change, negative = inhibition, usual class: inhibitors; 390,000 tested, 0.56% active; AID 540317; further: nearly all actives have a fitted effect of over 70% in size
Target sequence (P83916 whole entry, looked up): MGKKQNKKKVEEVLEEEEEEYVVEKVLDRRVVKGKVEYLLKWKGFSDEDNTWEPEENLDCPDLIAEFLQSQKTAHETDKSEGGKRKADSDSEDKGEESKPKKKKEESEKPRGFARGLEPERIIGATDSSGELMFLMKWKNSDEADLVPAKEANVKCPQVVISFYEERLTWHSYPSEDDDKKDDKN
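AlphaScreen: HP1-beta (50 nM) preformed 30 min with biotin-H3(1-18)K9me3 peptide (50 nM) in PBS pH 7.4, 0.01% Tween-20. Compound added for 30 min at RT, then streptavidin donor/nickel chelate acceptor beads (10 ug/mL) for 30 min.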
JMJD2A Tudor inh: JMJD2A Tudor domain (human) inhibition; Potency, µM (highest dose often 114 µM), without a hit: at the top dose activity change, negative = inhibition, most hits filed as inhibitors; AlphaScreen JMJD2A-Tudor / H3K4me3 peptide binding; O75164; 390,000 tested, 4.4% active; further: on the % scale 0 is the no-effect control and ±100 the full control effect; nearly all actives have a fitted effect of over 50% in size
TDP1 inh: inhibitors of human tyrosyl-DNA phosphodiesterase TDP1; Q9NUW8; recombinant TDP1, AlphaScreen DNA substrate cleavage; 350,000 tested, 0.28% active; Potency, µM (top dose mostly 130 µM), for inactives: at the top dose activity change, negative = inhibition, actives largely listed as inhibitors; further: on the % scale 0 is the no-effect control and ±100 the full control effect; nearly all actives have a fitted effect of over 40% in size
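Tdp1 1 nM final; 15 min RT w/ cpd; substrate 15 nM, 5 min; beads 10 ug/ml, 10 min; AlphaScreen read. Neg ctrl: no enzyme.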
G9a block: blocks human histone lysine methyltransferase G9a; 350,000 tested, 8.8% active; G9a H3K9 monomethylation, AlphaScreen, 2 h; Potency, µM (doses to about 102 µM), without a hit: at the highest dose activity, negative = inhibition, actives largely listed as inhibitors; Q96KQ7; further: on the % scale 0 is the no-effect control and ±100 the full control effect; nearly all actives have a fitted effect of over 75% in size
Target sequence (Q96KQ7 913-1193 limits assumed): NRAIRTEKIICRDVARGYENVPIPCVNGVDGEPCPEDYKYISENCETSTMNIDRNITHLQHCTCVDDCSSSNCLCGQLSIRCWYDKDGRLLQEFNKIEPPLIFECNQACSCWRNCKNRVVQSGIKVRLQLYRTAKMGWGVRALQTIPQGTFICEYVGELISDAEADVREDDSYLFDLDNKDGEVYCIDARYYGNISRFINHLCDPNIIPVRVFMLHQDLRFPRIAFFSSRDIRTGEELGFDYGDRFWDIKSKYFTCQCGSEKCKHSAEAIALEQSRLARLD
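Signal arises when biotinylated H3K9 peptide, once monomethylated, bridges streptavidin donor and antibody-captured acceptor beads. Enzyme at 20 nM was preincubated 15 min with test compounds; peptide 500 nM and SAM 20 uM then reacted for 2 h.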
BAZ2B inh: BAZ2B (human) inhibition | AID 504333 | 360,000 tested, 4.4% active | Q9UIF8 | Potency, µM (highest dose often 114 µM), without a hit: top-dose activity change, negative = inhibition, most hits filed as inhibitors | AlphaScreen BAZ2B-H3K14Ac peptide displacement; further: on the % scale 0 is the no-effect control and ±100 the full control effect; nearly all actives have a fitted effect of over 60% in size
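AlphaScreen displacement: compounds (up to 110uM) incubated 30 min at room temperature with a preformed 50 nM BAZ2B/50 nM biotinylated H3K14Ac peptide complex in PBS pH 7.4 with Tween-20. Donor and acceptor beads at 10 ug/mL final added, 20 min light-protected before reading.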
Sfp PPTase inh: Sfp phosphopantetheinyl transferase inhibition; Potency, µM, for inactives: largest response in the series, negative = inhibition, most hits filed as inhibitors; Biochemical Sfp PPTase activity, qHTS; AID 1490; 310,000 tested, 3.5% active;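 further: the enzyme is Sfp with the accession as filed and its product quenches rhodamine fluorescence; 0% = enzyme reaction without inhibitor and -100% = no enzyme wells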
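Compounds were incubated with enzyme (final 15 nM) for 15 min at room temperature before substrate addition started the reaction. Fluorescence at 525 nm excitation, 598 nm emission was recorded immediately and after 30 minutes.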
* = called active by the depositor; ? = inconclusive; / = no result shown; ! = not active in a repeat; [ ] = dose if it differs, or a comment. Rows were chosen to be rich in hits. Some 12% of all compounds tested hit in one or more screens of this group. The call rests on the fitted dose curve; in most records, active means well fitted curve in the direction sought with a large enough effect; inconclusive means small, poorly fitted or top-dose-only effect, or another doubt; inactive means no such curve, though single readings can be large; an effect the other way counts as inactive or inconclusive. Potency means the concentration at half of the fitted maximal effect.

SMILES	HP1b binding inh	JMJD2A Tudor inh	TDP1 inh	G9a block	BAZ2B inh	Sfp PPTase inh
O=C(Nc1nc2c(F)cc(F)cc2s1)c1ccc2c(c1)OCCO2	70%[57 µM]	?	45µM*	-2%[12.7 µM]	-35%	/
CCN1CCn2c3c(c4cc(Cl)ccc42)CCCC31 (configuration not stated)	4%	-26%[11.4 µM]	7%	?	35µM*	?
CC(C)(C)c1n[nH]c(=S)n(/N=C/c2cccs2)c1=O	40%	-8%	2%	-11%[59 µM]	-3%	8%
Cc1cc(C)nc(NS(=O)(=O)c2cccs2)c1	8%	-6%	3%	56µM*	-4%	-8%
C/C=C(/C)C(=O)O[C@H]1C[C@@]2(C)O[C@H]2[C@@H](OC(C)=O)C2(C)CC[C@@](O)(C(C)C)C12 (some centres not stated)	/	/	6%	/	/	18%
Cc1c(S(=O)(=O)c2ccccn2)c(N)n(Cc2ccccc2)c1C	5%	?	/	14µM*	-35%	3%
CC(C)(C)c1ccc(-c2nnc(SCC(=O)NCC3CCCO3)n2N)cc1 (configuration not stated)	22%	-12%	1%	/	/	/
CCOc1ccccc1NC(=O)CN1C(=O)C(=O)N(Cc2ccco2)C1=O	51%	-17%	3%	-4%	-24%	11%
O=c1c2ccccc2[nH]c(=S)n1CCN1CCCC1	13%	-28%	4%	18µM*	-13%	3%
CN1CCN(S(=O)(=O)c2cccc(C#N)c2)C(c2ccccc2)C1 (configuration not stated)	26%	-3%	-6%	56µM*	-2%	/
CCN1CCN(C(=O)CSc2nc(N)cc(N)n2)CC1	37%	-14%	2%	45µM*	-9%	-2%
COC(=O)Cc1ccc(O)c(N)c1	?	10µM*	-5%	?	-15%	-8%
CCc1ccc(N(C(=O)CCC(=O)Nc2cc(C)on2)C(C(=O)NC(C)(C)C)c2ccc(OC)cc2)cc1 (configuration not stated)	25%	-8%	-10%	-4%	2%	17%
COc1ccc(Br)cc1CNC(=O)C1CCCN(S(=O)(=O)N2CC(C)CC(C)C2)C1 (configuration not stated)	58%	-9%	1%	10%	-11%[57.1 µM]	15%
CCCCOC(=O)c1cc(-c2ccc(/C=N/n3cnnc3)o2)ccc1Cl	-4%	56µM*	/	/	/	/
CCC1(C)NC(=O)N(CC(=O)Nc2cc(C)on2)C1=O (configuration not stated)	30%	-4%	0%	/	/	/
O=C(NCc1ccccn1)c1ccc2c(=O)n(CCc3ccccc3)c(=O)[nH]c2c1	74%	-11%	-7%	?	-21%	8%
CCOc1ccc(S(=O)(=O)N(C)c2ccc(OCC(=O)NCCc3ccc(OC)cc3)cc2)cc1	28%	-13%	-2%	-24%	?	2%
C[C@H](NC(=O)c1ccco1)C(=O)Nc1nc(-c2ccccn2)cs1	30%	45µM*	/	/	/	/
COc1cc2c(cc1O)CCC1C2CC[C@@]2(C)C1CC[C@@H]2O (some centres not stated)	/	/	10%[56.1 µM]	/	/	-9%
Cc1ccn2c(NC3CCCCC3)c(-c3ccc(C)o3)nc2c1	11%	?	7%	/	/	/
Cn1c(=O)c2ncn(CC(=O)NCCC3=CCCCC3)c2n(C)c1=O	37%	-8%	-2%	?	9%	14%
CCN(CC)c1ccc(NC(=S)NC(=O)Cc2ccccc2)cc1	?	25µM*	11%	7.9µM*	11µM*	8%
CCOC(=O)NC1(Nc2ccc(Cl)cn2)Oc2ccccc2O1	/	/	/	6.3µM*	?	32µM*
CC1CCCC(NC(=O)CSc2nncs2)C1C (configuration not stated)	30%	-11%	2%	-21%[59 µM]	5%	/
SMILES	HP1b binding inh	JMJD2A Tudor inh	TDP1 inh	G9a block	BAZ2B inh	Sfp PPTase inh
Cc1c(C(=O)N2CCOCC2)c(S(=O)(=O)Nc2ccc(Br)cc2F)c(C)n1C	-5%	18µM*	9%	3%	-16%[57.1 µM]	17%
c1coc(-c2nnc3sc(Cc4cccs4)nn23)c1	?	40µM*	/	?	50µM*	-4%
CN(C)c1ccc(SC#N)cc1	23%	-18%	0%	50µM*	-21%	7%
CCn1c(=O)c2c3c(sc2n2c(=S)[nH]nc12)CCC3	4%	7.9µM*	1%	3.2µM*	8%	-6%
COc1ccc2cc(Br)ccc2c1CC(=O)N1CCCC1	21%	-4%	/	9%	-2%	6%
COc1c(C)cccc1C(=O)NCCCNC(=O)c1ccc(C)nc1	24%	-12%	/	7%	2%	12%
C/C(CC(=O)NC(C)(C)C)=N\NC(N)=S	?	?	0%	4µM*	?	35µM*
O=C(NNC(=O)C1CCN(C(=O)Nc2ccccc2)CC1)c1ccc([N+](=O)[O-])cc1	44%	-6%	0%	21%[12.7 µM]	-5%	/
O=C(NCc1ccccn1)c1ccc(CS(=O)(=O)Cc2ccc(Cl)cc2)o1	43%	-5%	3%	-15%	-1%	4%
CN1CCCN(S(=O)(=O)c2cccc(C#N)c2)CC1	48%	-8%	/	56µM*	-19%	-9%
COc1ccc(CCNc2nc3ccccc3n3cnnc23)cc1OC	29%	-9%	/	21%	-2%	-12%
CCn1c(/C=C/Nc2ccccc2)[n+](CC)c2ccc(Cl)cc21	7%	-23%	3%	45µM*	3%	4%
O=C(O)c1cc2ccccc2c(N=Nc2cccnc2)c1O	?	-32%	8%[0.0935 µM]	50µM*	?	8%
O=C(O)c1ccc(CNC(=O)C2CCCN2C(=O)OCc2ccccc2)cc1 (configuration not stated)	24%	-14%	/	16%	1%	6%
COc1cc2c(cc1OC)/C(=C/C(=O)c1ccc([N+](=O)[O-])c(C)c1)NCC2	9%	20µM*	/	-7%	-30%	-8%
Cc1ccc(NC(=O)CN(C)C(=O)Cc2coc3cc(C)c(C)cc23)cc1	12%	-23%	/	/	/	/
Cc1ccc(C(C)C)c(OCC(=O)N/N=C2\CC(=O)CC(C)(C)C2)c1	6%	-19%	0%	-12%	-20%	1%
Nc1nnc(-c2ccc(Cl)c(Cl)c2)s1	20%	-5%	5%	45µM*	-14%	3%
O=C(O)Cc1sc(N/N=C\c2ccccc2)nc1-c1ccccc1	-23%	?	8%	3.2µM*	?	40µM*
O=C(C1CCCN(S(=O)(=O)c2cc(Cl)ccc2Cl)C1)N1CCOCC1 (configuration not stated)	34%	-15%	4%[56.1 µM]	2%	-12%	4%
